# Results reported in ChEMBL document CHEMBL1961873, “Compounds: GSK PKIS; Assays: Nanosyn kinase panel” (2012).
# Columns and labels:
# [1] = target: T1, Inhibitor of nuclear factor kappa-B kinase subunit epsilon (Homo sapiens) (UniProt Q14164); details: at 1 µM;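 also: reported values are averaged percent inhibition figures against human IKKε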
# T1 sequence (whole entry): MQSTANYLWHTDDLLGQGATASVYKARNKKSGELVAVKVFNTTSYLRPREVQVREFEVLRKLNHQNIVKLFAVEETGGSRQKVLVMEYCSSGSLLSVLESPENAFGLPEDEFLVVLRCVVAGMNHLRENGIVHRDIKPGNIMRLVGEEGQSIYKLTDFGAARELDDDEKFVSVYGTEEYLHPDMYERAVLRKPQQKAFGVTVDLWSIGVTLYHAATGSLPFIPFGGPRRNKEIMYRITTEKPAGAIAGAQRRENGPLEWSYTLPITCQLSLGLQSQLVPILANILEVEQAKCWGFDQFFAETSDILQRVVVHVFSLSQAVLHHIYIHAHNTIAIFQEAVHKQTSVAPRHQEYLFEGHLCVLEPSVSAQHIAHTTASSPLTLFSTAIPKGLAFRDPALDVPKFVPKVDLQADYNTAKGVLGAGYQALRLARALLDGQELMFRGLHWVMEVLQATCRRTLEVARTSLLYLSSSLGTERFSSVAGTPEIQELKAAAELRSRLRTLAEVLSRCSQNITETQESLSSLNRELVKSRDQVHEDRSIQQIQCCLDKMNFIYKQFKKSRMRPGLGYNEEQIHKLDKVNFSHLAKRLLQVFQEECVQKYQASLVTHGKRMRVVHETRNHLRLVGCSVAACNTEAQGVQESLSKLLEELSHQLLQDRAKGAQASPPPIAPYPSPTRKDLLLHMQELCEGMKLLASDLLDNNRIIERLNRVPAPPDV
# [2] = target: T2, Serine/threonine-protein kinase Nek1 (Homo sapiens) (UniProt Q96PY6); details: at 0.1 µM
# T2 sequence (whole entry): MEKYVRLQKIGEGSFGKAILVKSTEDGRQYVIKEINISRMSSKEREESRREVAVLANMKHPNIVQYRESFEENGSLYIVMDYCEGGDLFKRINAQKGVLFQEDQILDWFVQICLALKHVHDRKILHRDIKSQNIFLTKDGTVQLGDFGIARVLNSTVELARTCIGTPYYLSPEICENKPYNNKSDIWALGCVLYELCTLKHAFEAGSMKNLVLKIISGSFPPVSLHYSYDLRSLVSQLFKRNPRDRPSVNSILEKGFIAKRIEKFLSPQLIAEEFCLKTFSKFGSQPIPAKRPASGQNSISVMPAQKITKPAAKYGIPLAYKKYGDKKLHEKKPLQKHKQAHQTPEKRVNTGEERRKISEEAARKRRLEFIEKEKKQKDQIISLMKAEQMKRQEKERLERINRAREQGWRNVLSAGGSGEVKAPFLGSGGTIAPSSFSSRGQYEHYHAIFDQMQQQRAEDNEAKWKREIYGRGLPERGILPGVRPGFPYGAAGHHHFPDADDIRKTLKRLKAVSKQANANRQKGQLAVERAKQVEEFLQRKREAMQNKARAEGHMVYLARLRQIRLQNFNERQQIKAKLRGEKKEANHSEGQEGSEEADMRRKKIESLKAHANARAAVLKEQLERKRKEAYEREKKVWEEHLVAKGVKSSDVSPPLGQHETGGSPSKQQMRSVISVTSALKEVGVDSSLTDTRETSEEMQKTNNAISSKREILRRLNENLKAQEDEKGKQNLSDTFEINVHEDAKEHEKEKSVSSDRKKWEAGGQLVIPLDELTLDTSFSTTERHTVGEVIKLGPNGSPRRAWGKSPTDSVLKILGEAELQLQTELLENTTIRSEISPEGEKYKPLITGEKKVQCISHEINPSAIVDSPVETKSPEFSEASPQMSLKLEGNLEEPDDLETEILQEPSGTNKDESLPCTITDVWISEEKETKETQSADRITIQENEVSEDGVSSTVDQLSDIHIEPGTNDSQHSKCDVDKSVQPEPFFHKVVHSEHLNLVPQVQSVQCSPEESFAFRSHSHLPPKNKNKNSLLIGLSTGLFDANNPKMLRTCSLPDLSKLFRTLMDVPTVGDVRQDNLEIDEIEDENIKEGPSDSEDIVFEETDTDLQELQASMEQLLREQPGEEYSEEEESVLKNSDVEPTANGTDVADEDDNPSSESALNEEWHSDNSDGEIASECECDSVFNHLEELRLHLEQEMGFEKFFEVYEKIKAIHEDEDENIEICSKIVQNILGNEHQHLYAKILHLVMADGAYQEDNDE
# [3] = target: T2, Serine/threonine-protein kinase Nek1 (Homo sapiens); details: at 1 µM
# [4] = target: T3, Serine/threonine-protein kinase Nek2 (Homo sapiens) (UniProt P51955); details: at 0.1 µM
# T3 sequence (whole entry): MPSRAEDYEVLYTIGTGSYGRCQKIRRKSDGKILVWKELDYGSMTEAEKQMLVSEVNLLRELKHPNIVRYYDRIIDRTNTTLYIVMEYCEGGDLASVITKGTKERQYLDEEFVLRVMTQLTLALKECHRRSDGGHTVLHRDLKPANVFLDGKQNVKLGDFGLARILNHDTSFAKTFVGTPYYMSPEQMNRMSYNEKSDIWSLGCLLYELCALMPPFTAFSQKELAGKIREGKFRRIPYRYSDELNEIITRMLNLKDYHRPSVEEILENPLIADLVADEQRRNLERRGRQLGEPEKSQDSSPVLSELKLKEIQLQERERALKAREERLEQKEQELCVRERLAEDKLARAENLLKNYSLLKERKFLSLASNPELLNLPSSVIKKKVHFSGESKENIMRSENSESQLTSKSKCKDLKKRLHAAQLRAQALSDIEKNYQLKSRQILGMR
# [5] = target: T3, Serine/threonine-protein kinase Nek2 (Homo sapiens); details: at 1 µM
# [6] = target: Serine/threonine-protein kinase Nek6 (Homo sapiens) (UniProt Q9HC98); details: at 0.1 µM
# Serine/threonine-protein kinase Nek6 (Homo sapiens), sequence (Q9HC98 whole entry): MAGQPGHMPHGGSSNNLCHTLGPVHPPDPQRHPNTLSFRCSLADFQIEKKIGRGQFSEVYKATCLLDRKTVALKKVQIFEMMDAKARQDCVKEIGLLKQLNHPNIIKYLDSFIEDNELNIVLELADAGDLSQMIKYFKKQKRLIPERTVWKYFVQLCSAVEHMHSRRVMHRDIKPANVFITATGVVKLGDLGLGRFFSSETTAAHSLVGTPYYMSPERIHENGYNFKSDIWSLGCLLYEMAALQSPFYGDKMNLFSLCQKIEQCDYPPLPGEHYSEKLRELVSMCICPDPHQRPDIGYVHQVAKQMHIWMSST
# [7] = target: Serine/threonine-protein kinase Nek6 (Homo sapiens) (UniProt Q9HC98); details: at 1 µM
# [8] = target: Serine/threonine-protein kinase Nek7 (Homo sapiens) (UniProt Q8TDX7); details: at 0.1 µM
# Serine/threonine-protein kinase Nek7 (Homo sapiens), sequence (Q8TDX7 whole entry, looked up): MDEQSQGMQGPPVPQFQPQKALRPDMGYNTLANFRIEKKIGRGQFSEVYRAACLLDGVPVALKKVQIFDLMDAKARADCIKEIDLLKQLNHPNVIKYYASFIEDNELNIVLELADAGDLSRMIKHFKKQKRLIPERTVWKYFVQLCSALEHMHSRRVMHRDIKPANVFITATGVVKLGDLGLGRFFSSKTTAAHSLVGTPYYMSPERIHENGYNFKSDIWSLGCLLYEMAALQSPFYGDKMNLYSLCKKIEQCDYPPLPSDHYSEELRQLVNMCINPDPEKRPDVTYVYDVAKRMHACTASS
# [9] = target: Serine/threonine-protein kinase Nek7 (Homo sapiens) (UniProt Q8TDX7); details: at 1 µM
# [10] = target: T4, Serine/threonine-protein kinase Nek9 (Homo sapiens) (UniProt Q8TD19); details: at 0.1 µM
# T4 sequence (whole entry): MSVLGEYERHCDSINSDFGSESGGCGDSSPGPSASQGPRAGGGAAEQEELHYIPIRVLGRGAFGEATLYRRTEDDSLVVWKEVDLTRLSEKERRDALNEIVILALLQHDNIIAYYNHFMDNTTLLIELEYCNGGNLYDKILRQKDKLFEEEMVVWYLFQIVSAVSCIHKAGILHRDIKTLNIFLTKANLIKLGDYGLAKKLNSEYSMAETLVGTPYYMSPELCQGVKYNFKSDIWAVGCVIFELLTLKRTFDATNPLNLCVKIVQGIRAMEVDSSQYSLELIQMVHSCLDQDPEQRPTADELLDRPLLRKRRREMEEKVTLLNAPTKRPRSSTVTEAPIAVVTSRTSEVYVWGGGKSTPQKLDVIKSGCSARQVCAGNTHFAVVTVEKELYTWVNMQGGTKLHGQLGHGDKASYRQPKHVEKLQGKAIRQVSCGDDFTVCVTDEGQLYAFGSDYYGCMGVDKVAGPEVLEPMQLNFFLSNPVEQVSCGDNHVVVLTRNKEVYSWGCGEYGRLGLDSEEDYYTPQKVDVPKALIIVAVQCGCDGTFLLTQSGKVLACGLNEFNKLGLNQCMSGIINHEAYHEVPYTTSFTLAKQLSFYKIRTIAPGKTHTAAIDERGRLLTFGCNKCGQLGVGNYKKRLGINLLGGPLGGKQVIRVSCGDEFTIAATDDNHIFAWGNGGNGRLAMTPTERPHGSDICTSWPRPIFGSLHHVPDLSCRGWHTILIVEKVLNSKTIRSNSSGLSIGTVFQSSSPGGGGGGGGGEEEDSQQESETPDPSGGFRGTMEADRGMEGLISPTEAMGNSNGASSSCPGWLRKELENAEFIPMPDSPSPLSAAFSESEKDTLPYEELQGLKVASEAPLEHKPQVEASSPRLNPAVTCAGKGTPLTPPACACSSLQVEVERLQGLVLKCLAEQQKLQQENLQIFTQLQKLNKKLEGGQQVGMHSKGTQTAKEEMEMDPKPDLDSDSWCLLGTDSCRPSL
# [11] = target: T4, Serine/threonine-protein kinase Nek9 (Homo sapiens); details: at 1 µM
# [12] = target: Serine/threonine-protein kinase PLK1 (Homo sapiens) (UniProt P53350); details: at 0.1 µM
# Serine/threonine-protein kinase PLK1 (Homo sapiens), sequence (P53350 whole entry): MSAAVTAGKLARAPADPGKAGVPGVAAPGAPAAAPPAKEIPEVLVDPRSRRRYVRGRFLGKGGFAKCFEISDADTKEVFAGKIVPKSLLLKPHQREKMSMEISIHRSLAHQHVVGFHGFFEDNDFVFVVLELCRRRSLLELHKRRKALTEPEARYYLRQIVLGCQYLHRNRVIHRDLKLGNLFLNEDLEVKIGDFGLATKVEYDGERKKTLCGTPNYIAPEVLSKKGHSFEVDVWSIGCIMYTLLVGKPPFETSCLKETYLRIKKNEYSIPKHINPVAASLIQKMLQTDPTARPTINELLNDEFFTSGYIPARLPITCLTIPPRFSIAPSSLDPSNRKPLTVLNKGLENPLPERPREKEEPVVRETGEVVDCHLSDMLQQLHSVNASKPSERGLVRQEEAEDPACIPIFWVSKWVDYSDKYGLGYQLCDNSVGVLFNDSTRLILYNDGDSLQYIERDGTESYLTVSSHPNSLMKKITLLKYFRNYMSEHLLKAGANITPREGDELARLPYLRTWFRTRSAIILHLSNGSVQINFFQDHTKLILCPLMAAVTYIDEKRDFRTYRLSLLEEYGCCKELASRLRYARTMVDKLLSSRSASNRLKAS
# [13] = target: Serine/threonine-protein kinase PLK1 (Homo sapiens) (UniProt P53350); details: at 1 µM
# [14] = target: T5, Dual specificity protein kinase TTK (Homo sapiens) (UniProt P33981); details: at 0.1 µM
# T5 sequence (whole entry): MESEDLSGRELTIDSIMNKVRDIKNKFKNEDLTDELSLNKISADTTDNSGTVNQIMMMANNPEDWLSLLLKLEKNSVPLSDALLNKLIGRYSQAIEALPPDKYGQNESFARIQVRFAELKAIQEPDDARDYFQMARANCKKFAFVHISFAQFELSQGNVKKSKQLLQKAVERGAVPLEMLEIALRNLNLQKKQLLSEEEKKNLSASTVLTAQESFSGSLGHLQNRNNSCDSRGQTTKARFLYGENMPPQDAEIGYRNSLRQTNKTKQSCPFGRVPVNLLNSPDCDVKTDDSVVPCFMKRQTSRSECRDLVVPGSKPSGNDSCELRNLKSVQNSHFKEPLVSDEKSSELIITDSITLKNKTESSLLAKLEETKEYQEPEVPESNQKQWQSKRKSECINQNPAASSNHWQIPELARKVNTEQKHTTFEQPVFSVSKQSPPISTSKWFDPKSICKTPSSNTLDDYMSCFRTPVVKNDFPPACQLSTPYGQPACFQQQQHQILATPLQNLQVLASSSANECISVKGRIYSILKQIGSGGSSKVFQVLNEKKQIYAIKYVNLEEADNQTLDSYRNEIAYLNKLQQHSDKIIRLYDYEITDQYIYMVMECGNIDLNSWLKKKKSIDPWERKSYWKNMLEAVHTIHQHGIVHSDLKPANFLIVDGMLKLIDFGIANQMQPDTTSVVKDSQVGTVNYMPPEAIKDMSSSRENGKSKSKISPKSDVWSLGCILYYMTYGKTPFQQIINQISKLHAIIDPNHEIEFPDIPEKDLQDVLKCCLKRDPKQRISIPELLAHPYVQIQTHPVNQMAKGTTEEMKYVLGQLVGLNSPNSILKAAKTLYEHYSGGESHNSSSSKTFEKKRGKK
# [15] = tested on: T6, Receptor-type tyrosine-protein kinase FLT3 (Homo sapiens), P36888 [D835Y]; details: at 1 µM
# T6 sequence (whole entry): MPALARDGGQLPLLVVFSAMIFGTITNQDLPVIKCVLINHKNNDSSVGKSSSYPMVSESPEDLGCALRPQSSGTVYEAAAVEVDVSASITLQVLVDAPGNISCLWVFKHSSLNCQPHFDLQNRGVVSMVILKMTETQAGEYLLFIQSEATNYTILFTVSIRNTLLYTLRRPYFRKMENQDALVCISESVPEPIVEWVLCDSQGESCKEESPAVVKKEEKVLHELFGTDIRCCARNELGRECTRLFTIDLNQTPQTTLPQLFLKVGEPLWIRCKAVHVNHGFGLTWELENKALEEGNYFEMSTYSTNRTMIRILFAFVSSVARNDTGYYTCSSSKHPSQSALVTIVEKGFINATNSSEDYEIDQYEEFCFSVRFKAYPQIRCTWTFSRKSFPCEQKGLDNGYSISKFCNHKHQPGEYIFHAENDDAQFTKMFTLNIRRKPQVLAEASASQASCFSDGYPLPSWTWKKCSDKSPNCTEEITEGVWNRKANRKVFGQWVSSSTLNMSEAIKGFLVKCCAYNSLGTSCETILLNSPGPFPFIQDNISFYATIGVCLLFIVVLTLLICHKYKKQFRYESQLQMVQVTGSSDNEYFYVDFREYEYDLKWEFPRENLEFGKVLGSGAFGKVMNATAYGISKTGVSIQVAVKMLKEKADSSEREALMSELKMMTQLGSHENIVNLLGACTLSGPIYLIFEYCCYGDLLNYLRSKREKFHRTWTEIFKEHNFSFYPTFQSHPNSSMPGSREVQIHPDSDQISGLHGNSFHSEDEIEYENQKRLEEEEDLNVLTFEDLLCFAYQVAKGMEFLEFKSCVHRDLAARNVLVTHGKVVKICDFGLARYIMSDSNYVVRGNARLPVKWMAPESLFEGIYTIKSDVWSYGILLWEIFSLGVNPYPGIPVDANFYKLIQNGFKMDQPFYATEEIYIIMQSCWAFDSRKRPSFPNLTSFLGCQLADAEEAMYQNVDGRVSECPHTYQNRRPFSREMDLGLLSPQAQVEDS
# [16] = target: Vascular endothelial growth factor receptor 3 (Homo sapiens) (UniProt P35916); details: at 0.1 µM
# Vascular endothelial growth factor receptor 3 (Homo sapiens), sequence (P35916 whole entry): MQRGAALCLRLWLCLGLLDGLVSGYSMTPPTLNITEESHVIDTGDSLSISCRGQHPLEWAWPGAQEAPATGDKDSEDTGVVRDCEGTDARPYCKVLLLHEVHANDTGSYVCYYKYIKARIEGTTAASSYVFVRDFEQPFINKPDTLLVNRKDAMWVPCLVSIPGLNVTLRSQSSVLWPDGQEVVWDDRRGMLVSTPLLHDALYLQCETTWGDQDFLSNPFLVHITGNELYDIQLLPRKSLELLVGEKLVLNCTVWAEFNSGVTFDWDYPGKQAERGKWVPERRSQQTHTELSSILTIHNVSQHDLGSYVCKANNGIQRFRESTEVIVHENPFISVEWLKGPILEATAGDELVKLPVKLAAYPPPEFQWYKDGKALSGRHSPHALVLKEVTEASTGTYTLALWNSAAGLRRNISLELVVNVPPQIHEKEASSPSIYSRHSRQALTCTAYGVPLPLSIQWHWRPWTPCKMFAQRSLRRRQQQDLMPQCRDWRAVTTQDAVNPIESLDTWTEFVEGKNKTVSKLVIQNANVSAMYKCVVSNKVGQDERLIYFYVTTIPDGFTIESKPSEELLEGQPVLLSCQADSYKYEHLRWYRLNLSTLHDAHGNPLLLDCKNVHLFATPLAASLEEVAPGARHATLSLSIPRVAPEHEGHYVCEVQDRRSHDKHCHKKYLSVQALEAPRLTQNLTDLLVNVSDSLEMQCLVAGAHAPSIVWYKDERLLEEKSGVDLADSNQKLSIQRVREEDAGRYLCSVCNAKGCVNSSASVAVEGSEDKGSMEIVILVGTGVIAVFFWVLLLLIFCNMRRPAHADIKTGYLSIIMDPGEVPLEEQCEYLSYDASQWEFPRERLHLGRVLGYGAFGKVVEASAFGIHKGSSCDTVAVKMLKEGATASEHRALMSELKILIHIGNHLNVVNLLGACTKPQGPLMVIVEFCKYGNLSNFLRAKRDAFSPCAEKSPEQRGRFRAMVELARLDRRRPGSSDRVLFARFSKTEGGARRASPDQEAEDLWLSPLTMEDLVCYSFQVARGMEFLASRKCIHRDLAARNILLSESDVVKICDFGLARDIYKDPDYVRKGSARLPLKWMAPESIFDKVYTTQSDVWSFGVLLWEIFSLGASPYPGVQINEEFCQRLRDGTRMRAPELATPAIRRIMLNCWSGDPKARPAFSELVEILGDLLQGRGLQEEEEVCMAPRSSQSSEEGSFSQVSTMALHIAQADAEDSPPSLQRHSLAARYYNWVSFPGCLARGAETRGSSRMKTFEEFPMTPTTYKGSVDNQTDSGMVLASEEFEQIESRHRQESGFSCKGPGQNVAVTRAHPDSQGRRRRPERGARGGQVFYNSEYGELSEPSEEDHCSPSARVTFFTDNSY
# [17] = target: Vascular endothelial growth factor receptor 3 (Homo sapiens) (UniProt P35916); details: at 1 µM
# [18] = target: Macrophage colony-stimulating factor 1 receptor (Homo sapiens) (UniProt P07333); details: at 0.1 µM
# Macrophage colony-stimulating factor 1 receptor (Homo sapiens), sequence (P07333 whole entry): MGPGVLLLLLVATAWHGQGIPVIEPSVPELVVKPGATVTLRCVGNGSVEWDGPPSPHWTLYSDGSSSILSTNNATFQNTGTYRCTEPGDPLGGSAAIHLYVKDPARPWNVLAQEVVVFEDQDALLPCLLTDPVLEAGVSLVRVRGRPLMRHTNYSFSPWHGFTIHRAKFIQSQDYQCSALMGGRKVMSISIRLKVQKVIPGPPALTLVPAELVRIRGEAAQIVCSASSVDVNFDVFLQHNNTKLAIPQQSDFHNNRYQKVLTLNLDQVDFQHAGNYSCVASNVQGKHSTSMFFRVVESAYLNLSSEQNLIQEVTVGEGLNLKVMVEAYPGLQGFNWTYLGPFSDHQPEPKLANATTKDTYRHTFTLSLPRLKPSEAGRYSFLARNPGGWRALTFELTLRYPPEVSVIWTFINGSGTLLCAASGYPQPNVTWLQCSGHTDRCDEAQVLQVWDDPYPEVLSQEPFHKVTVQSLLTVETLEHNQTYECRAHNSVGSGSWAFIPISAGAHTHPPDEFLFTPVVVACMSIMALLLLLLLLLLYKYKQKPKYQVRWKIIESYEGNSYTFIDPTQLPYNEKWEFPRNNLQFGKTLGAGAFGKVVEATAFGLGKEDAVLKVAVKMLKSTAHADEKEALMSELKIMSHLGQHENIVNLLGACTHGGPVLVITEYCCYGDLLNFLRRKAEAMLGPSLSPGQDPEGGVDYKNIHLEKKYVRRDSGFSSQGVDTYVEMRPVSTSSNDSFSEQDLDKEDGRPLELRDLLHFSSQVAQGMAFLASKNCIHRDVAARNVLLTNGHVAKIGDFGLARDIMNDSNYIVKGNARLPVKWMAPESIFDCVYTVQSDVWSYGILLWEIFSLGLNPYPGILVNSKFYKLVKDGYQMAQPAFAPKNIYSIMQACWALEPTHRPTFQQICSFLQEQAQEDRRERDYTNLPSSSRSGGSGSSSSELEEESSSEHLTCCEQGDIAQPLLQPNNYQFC
# [19] = target: Macrophage colony-stimulating factor 1 receptor (Homo sapiens) (UniProt P07333); details: at 1 µM
# [20] = target: Tyrosine-protein kinase Fyn (Homo sapiens) (UniProt P06241); details: at 0.1 µM
# Tyrosine-protein kinase Fyn (Homo sapiens), sequence (P06241 2-537 limits assumed): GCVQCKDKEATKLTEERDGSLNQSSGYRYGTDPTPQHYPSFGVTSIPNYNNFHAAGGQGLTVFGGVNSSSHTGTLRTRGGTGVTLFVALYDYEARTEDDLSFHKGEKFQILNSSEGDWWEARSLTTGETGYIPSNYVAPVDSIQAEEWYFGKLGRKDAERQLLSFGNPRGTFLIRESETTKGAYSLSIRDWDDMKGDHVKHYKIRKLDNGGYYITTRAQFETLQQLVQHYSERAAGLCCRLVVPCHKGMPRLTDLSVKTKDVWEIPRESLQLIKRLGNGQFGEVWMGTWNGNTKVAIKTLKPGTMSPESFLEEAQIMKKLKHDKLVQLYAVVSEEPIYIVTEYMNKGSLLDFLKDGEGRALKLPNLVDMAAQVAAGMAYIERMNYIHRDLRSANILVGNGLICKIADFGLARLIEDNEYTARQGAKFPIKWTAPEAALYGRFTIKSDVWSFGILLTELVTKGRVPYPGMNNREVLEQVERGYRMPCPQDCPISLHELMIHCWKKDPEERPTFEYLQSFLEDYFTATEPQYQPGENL
SMILES,inhibition [1] [%],inhibition [2] [%],inhibition [3] [%],inhibition [4] [%],inhibition [5] [%],inhibition [6] [%],inhibition [7] [%],inhibition [8] [%],inhibition [9] [%],inhibition [10] [%],inhibition [11] [%],inhibition [12] [%],inhibition [13] [%],inhibition [14] [%],inhibition [15] [%],inhibition [16] [%],inhibition [17] [%],inhibition [18] [%],inhibition [19] [%],inhibition [20] [%]
COc1cc(/C=N/Nc2ncnc3[nH]ncc23)ccc1O,96.3,3.25,12,3.52,4.62,4.45,5.85,4.07,5.51,0.45,7.86,0.7,7.67,4.54,34,2.46,26.1,7.59,34.4,8.72
NS(=O)(=O)c1ccc(N/N=C2\C(=O)Nc3ccc4ncccc4c32)cc1,44.7,1.98,5.54,3.42,4.79,-0.98,-0.3,4.59,7.69,9.44,41,2.36,2.5,61.2,80.4,43.9,86,34.8,79.3,8.75
COc1cc2ncn(-c3cc(OCc4ccccc4C(F)(F)F)c(C(=O)N(C)C)s3)c2cc1OC,2.1,0.82,4.81,0.75,2.7,1.08,-2.22,2.1,0.24,0.62,3.25,3.97,3.34,4.69,1.1,0.79,15.2,4.5,3.31,1.31
CCOc1ccc2c(-c3ccnc(Nc4cccc(C(F)(F)F)c4)n3)cnn2n1,12.1,2.34,1.31,0.57,1.02,0.83,2.66,1.88,0.03,7.49,4.9,0.64,1.39,3.43,5.75,2.01,3.46,-2.9,14.1,1.07
